# Results from PubChem BioAssay (NCATS).
# A number with no mark means an inactive call. How the calls were made is not given here.
# Test system: HIV-1 nucleocapsid protein NCp7 (binding to TG oligonucleotide)
# Assay: HIV Nucleocapsid (AID 346);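 further: potency is for inhibitors that block NC binding and lower polarization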
# Conditions: HIV-1 NC / fluorescein-TGTGTGTG probe, fluorescence polarization
# In short: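 Fluorescence polarization readout: labelled TG4xF oligo (10 nM) with 100 nM nucleocapsid protein, high-salt (250mM NaCl) Hepes pH 7.5 buffer containing zinc and fresh reducing agents. Compounds added by pin tool; incubation 1 hr, room temperature.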
# Potency means the concentration at half of the fitted maximal effect.
row,Compound,Potency [µM]
1,CN1CCN(c2ncnc3ccc(-c4ccccc4Cl)cc23)CC1,> 20
2,Cn1c(=O)c(-c2ccc(Cl)cc2)nc2cnc(Nc3ccccc3)nc21,> 20
3,O=c1c(CCc2ccccc2)nc2cnc(N3CCOCC3)nc2n1C1CC1,> 20
4,COc1ccc(NC(=O)N2CCCC3(CCN(C(=O)c4csnn4)CC3)C2)cc1,> 20
5,CN(Cc1ccco1)c1ncncc1-c1ccc2c(c1)OCO2,> 20
6,Clc1ccccc1-c1ccc2ncnc(NC3CCNCC3)c2c1,> 20
7,COc1ccccc1-c1cc(NCc2cnc(C)cn2)ncn1,> 20
8,Cc1cnc(CNc2ncnc3ccc(-c4ccc5c(c4)OCO5)cc23)cn1,> 20
9,COCCn1c(=O)c(CCc2ccccc2)nc2cnc(N(C)C)nc21,> 20
10,Cc1noc(C)c1-c1ccc2ncnc(NC3CCNCC3)c2c1,> 20
11,CC(C)CN1CCC2(CC1)CCN(C(=O)c1cccc(F)c1)CC2,> 20
12,N#Cc1ccc(CN2CCCC3(CCN(S(=O)(=O)c4ccccc4)CC3)C2)cc1,> 20
13,COCCn1c(=O)c(-c2cccs2)nc2cnc(N3CCN(C)CC3)nc21,> 20
14,CNc1cc(-c2ccccc2C)ncn1,> 20
15,O=C(c1cc(C(F)(F)F)cc(C(F)(F)F)c1)N1CCC[C@@]2(CCN(Cc3nccs3)C2)C1,> 20
16,COCCn1c(=O)cnc2cnc(Oc3ccc(OC)cc3)nc21,> 20
17,CN(C)c1ccc(-c2nc(N3CCNCC3)c3ccccc3n2)cc1,> 20
18,COc1cccc(-c2nc(NCCNC(C)=O)c3ccccc3n2)c1,> 20
19,O=c1c(-c2ccccc2)nc2cnc(Nc3ccccc3)nc2n1C[C@H]1CCCO1,> 20
20,Cn1cc(-c2nc3cnc(N4CCNCC4)nc3n(CCc3ccccc3)c2=O)c2ccccc21,> 4

row,Compound,Potency [µM]
1,Cc1cnc(CNc2ncnc3ccc(-c4c(C)noc4C)cc23)cn1,> 20
2,O=C(c1ccncc1)N1CCC2(CC1)CN(c1ccncc1)C2,> 20
3,FC(F)(F)c1ccccc1-c1nccc(NCc2ccccc2)n1,> 20
4,Cn1c(=O)c(-c2cc(F)cc(F)c2)nc2cnc(N3CCOCC3)nc21,> 20
5,CN(C)Cc1ccccc1-c1cncnc1Nc1ccc(F)cc1,> 20
6,CN(C)c1ncc2nc(-c3ccc(F)cc3)c(=O)n(C3CC3)c2n1,> 4
7,COc1cccc(Cn2c(=O)c(-c3ccccc3)nc3cnc(N(C)C)nc32)c1,> 20
8,O=C(c1cccc(F)c1)N1CCC[C@@]2(CCN(c3ccccc3)C2)C1,> 20
9,COc1ccccc1CN1CC[C@@]2(CCCN(C(C)=O)C2)C1,> 20
10,COc1ncc2ncc(=O)n(Cc3ccc(F)cc3)c2n1,> 20
11,COc1ccccc1CNc1cc(-c2cccnc2)ncn1,> 20
12,CN(Cc1ccco1)c1ncncc1-c1ccccc1Cl,> 20
13,COc1cccc(-c2cncnc2NCc2ccccc2OC)c1,> 20
14,COc1cccc(-c2cc(NCc3ccc(OC)cc3OC)ncn2)c1,> 20
15,CN1CC[C@@]2(CCCN(C(=O)c3cccc(F)c3)C2)C1,> 20
16,CCNc1ncc2nc(-c3cccc(C#N)c3)c(=O)n(Cc3cccc(OC)c3)c2n1,17.7
17,COc1ccccc1CN1CCCC2(CCN(C(=O)c3cccc(F)c3)CC2)C1,> 20
18,COCCNc1ccnc(-c2c(C)noc2C)n1,> 20
19,COc1cccc(-c2cncnc2-n2ccnc2)c1,> 20
20,O=C(Nc1ccccc1)N1CCC2(CC1)CCN(C(=O)c1cccc(F)c1)CC2,> 20
